According to PubChem BioAssay AID1558 (National Center for Advancing Translational Sciences (NCATS), 2009):
Where “and” joins values, the source holds several entries; their conditions need not be identical. Identical values can stand only once. Records with an inconclusive call do not appear. A structure can be active in one record and inactive in another. Calls of active or inactive are those of the source. Calls come from the whole dose curve; as a rule, active = well fitted inhibition curve with a large enough effect; inconclusive = small, poorly fitted or top-dose-only effect; inactive = flat fitted curve, though single readings scatter.

Each compound was assayed against Microtubule-associated protein tau (Homo sapiens) (UniProt P10636) (assay: Confirmation Concentration-Response Assay for Inhibitors of Tau Fibril Formation, Thioflavin T Binding). Conditions: recombinant tau K18 P301L (four-repeat tau fragment) heparin fibrillization, ThT fluorescence; series mostly up to 100 µM; activity change, negative = inhibition: at the top concentration.
From the text: NIH Molecular Libraries Probe Production Network [MLPCN] NIH Chemical Genomics Center [NCGC] MLPCN Grant: X01 MH083262-01 Assay Provider: Carlo Ballatore, University of Pennsylvania NCGC Assay Overview: The microtubule-associated protein tau is an abundant protein in the axons of neurons that stabilizes microtubules. With its ability to modulate microtubule dynamics, tau contributes directly or indirectly, to key structural and regulatory cellular functions. Particularly important is the influence tau exerts on axonal transport, which allows signaling molecules, trophic factors and other essential cellular constituents to travel along the axons. Under pathological conditions, tau becomes sequestered into insoluble aggregates called neurofibrillary tangles. This phenomenon is believed to have pathological consequences by promoting axonal transport deficits that ultimately lead to synaptic dysfunction and neuronal loss. To identify inhibitors of tau aggregation, a heparin-induced tau fibril formation assay was used that employed a recombinantly expressed fragment of tau, K18 (Q242-E372), bearing a P301L mutation (Gustke et al. 1994; Hong et al. 1998). This assay monitors tau fibrillization by Thioflavin T (ThT) fluorescence. Gustke, N., B. Trinczek, et al. (1994). "Domains of tau protein and interactions with microtubules." Biochemistry 33(32): 9511-22. Hong, M., V. Zhukareva, et al. (1998). "Mutation-specific functional impairments in distinct tau isoforms of hereditary FTDP-17." Science 282(5395): 1914-7. Li, W. and V. M. Lee (2006). "Characterization of two VQIXXK motifs for tau fibrillization in vitro." Biochemistry 45(51): 15692-701. von Bergen, M., S. Barghorn, et al. (2001). "Mutations of tau protein in frontotemporal dementia promote aggregation of paired helical filaments by enhancing local beta-structure." J Biol Chem 276(51): 48165-74.
For screening, 2 uL/well human K18 P301L (15 uM unlabeled and 0.24 uM Alexa 594-labeled tau, final concentrations) in reagent buffer (100 mM sodium acetate pH 7) was dispensed into black solid 1536-well plates (Grenier) using a solenoid-based dispenser. Following transfer of 23 nL compound or DMSO vehicle by a pin tool, 2 uL/well heparin (20 uM final concentration) in reagent buffer was added and the plate centrifuged 15 s at 1000 RPM. Plates were incubated 6 hr at 37 C and then 1 uL/well ThT (30 uM final concentration) was added. After a 1 hr ambient incubation, the plates were read by an Envision (Perkin Elmer) to monitor ThT fluorescence (450/8 nm excitation and 510/23 nm emission). Keywords: NIH Roadmap, MLPCN, MLI, MLSMR, NCGC, qHTS, tau, tauopathies, Alzheimer's disease, fibril, neurodegeneration, aggregation

Microtubule-associated protein tau (Homo sapiens), sequence (P10636 561-689 P618L limits assumed): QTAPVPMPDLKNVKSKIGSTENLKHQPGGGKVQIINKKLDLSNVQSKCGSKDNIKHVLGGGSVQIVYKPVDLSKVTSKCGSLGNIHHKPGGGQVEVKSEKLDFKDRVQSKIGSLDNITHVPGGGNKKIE

SMILES | activity change, negative = inhibition | Potency
Cc1ccc(NC(=O)N2CCN(c3ccccn3)CC2)cc1 | -13.3% (inactive) | –
COC(=O)c1c(NC(=O)C(C)(C)C)sc2c1C(C(=O)OC)CC2 (stereo not given) | -17.1% (inactive) | –
CN(c1ccccc1)S(=O)(=O)c1nnc(NC(=O)C2CCCCC2)s1 | – | 22.4 µM (active)
COc1ccc2[nH]c(=O)c(CNc3ccccc3OC)cc2c1 | – | 25.1 µM (active)
CCOC(=O)c1c(N)sc2c1CCOC2 | -10.4% [at 57.1 µM] (inactive) | –
COc1ccc(NC(=O)Cn2cc(S(=O)(=O)N3CCN(c4ccccc4F)CC3)c3ccccc3c2=O)cc1Cl | 5.9% (inactive) | –
O=C(O)CC1S/C(=N/N=C/c2ccc(-c3ccccc3[N+](=O)[O-])o2)NC1=O (stereo not given) | – | 11.2 µM (active)
CC(C)c1ccc(NS(=O)(=O)c2ccc3[nH]cc(C(=O)NCCc4ccccc4)c(=O)c3c2)cc1 | 7.6% (inactive) | –
CCOC(=O)c1c(N)sc2c1CN(C)CC2 | -12.4% [at 57.1 µM] (inactive) | –
COc1ccc2c(c1)c(CC(=O)Nc1ccc(C(C)=O)cc1)c(C)n2C(=O)c1ccc(Cl)cc1 | -18.6% (inactive) | –
COc1ccc2c(c1)c(CC(=O)N1CCOCC1)c(C)n2C(=O)c1ccc(Cl)cc1 | -12.2% (inactive) | –
NCCc1ccc(O)c(O)c1 | -25.5% (inactive) | –
CCOC(=O)c1nn(-c2ccc(Cl)cc2)c(=O)c2c(N)scc12 | – | 2.24 µM (active)
CCn1c(CSc2nccn2C)nc2cc(C(=O)O)ccc21 | – | 39.8 µM (active)
NC[C@@H](O)c1ccc(O)c(O)c1 | -8.35% (inactive) | –
O=C(Nc1ccccc1)Nc1ccccc1 | 10.8% (inactive) | –
Nc1scc2c(CO)nn(-c3ccccc3)c(=O)c12 | – | 3.98 µM (active)
Cc1ccc(NCc2cc3cc4c(cc3n(CC(=O)Nc3ccc(C)cc3)c2=O)OCCO4)cc1 | -0.6% (inactive) | –
CCOC(=O)c1nn(-c2ccccc2)c(=O)c2c(N)scc12 | – | 3.98 µM (active) and 7.94 µM (active)
COc1ccc(NC(=O)C2CCN(S(=O)(=O)c3c(C)noc3/C=C/c3cccs3)CC2)cc1Cl | -9.5% (inactive) | –

SMILES | activity change, negative = inhibition | Potency
Cn1cc(Cl)c(C(=O)Nc2cccc(Cl)c2Cl)n1 | -15.1% (inactive) | –
CN(C)c1ccc(-c2cc[nH]c(=O)c2N)cc1 | – | 1.58 µM (active)
O=C(Nc1cccc(-c2nc3ccccc3o2)c1)c1cc([N+](=O)[O-])ccc1N1CCOCC1 | -10% (inactive) | –
O=C(Cc1ccccc1)Nc1sc2c(c1C(=O)Nc1cccc(Cl)c1)CCCC2 | -11.2% [at 57.1 µM] (inactive) | –
CCOC(=O)c1nn(-c2ccc(F)cc2)c(=O)c2c(N)scc12 | – | 5.01 µM (active)
O=S(=O)(c1ccc(N=C2NN=C(c3cc(F)ccc3F)CS2)cc1)N1CCOCC1 | – | 4.47 µM (active)
Nc1cc(-c2ccccc2)c[nH]c1=O | – | 8.91 µM (active)
COC(=O)c1c(NC(=O)CCCOc2ccc(C)cc2)sc2c1C(C(=O)OC)CC2 (stereo not given) | – | 3.55 µM (active)
Cn1sc(NC(=O)c2ccccc2)nc1=O | -0.876% [at 57.1 µM] (inactive) | –
COc1cc(/C=N/N=C2/NC(=O)C(CC(=O)O)S2)ccc1OCc1ccc(Cl)cc1 (stereo not given) | -9.55% (inactive) | –
Nc1nc2cc(S(=O)(=O)NC3=NCCCCC3)ccc2s1 | – | 20 µM (active)
CN(C(=S)Nc1cccnc1)c1ccc(O)cc1 | – | 10 µM (active)
COc1ccc(OC)c(NC(=O)c2c(NCc3cccs3)sc3c2CCCC3)c1 | -23.9% [at 57.1 µM] (inactive) | –
Nc1nn(-c2ccccc2)c(=O)c2c(N)scc12 | – | 5.01 µM (active)
Cc1ccc(N2C(=O)SC(Cc3ccccc3)C2=O)cc1 (stereo not given) | -28.8% (inactive) | –
COc1ccc(CNC(=O)Cn2nc(C)n3cccc3c2=O)cc1 | -7.15% (inactive) | –
COc1cccc(/C=C2/SC(=S)N(CC(=O)Nc3nnc(C)s3)C2=O)c1 | 4.72% [at 57.1 µM] (inactive) | –
Cc1ccc(C(=O)Nc2nc(=O)n(C(=O)CC(C)C)s2)cc1 | -13.7% (inactive) | –
O=C(Nc1nc2ccc(S(=O)(=O)N3CCCC3)cc2s1)c1ccc(F)cc1 | 12.3% (inactive) | –
O=C(Cc1ccccc1)Nc1sc2c(c1C(=O)Nc1ccc(Cl)cc1)CCCC2 | – | 1 µM (active) and inactive
